LGR2 antag: inhibitors of bursicon-induced Drosophila LGR2 receptor cAMP signaling | AID 720647 | HEK293 LGR2, CRE-luciferase, bursicon-stimulated, 4 h | inhibition, % at 9.99 µM | actives 0.35% (n = 380,000);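 active means drop in luminescence signal, shown as inhibition above about 50% in the replicate tests, limit read from the data, passing the limit was not always enough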;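 further: agonist challenge used bursicon conditioned medium at about half maximal strength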
LMP1 NFkB inh: Epstein-Barr LMP1 NF-kappaB reporter inhibition | LMP1-induced NF-kappaB luciferase reporter cells, luminescence | inhibition, % at 12.5 µM | actives 0.69% (n = 350,000); in the data active means inhibition above about 41%
EWS-Fli inh: inhibitors of EWS/Fli oncoprotein transcriptional activity | actives 0.67% (n = 350,000) | A673 NR0B1-luciferase reporter, viability-normalised | inhibition, % at 12.6 µM;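 active means mean inhibition of at least 50% after viability correction, with every replicate also passing that limit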;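 further: firefly luciferase signal divided by Alamar Blue viability fluorescence both relative to DMSO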
PAX8 reporter: lowers PAX8-driven luciferase in RMG-I cells. AID 652154. inhibition, % at 12.6 µM. RMG-I TPO-luciferase reporter, SteadyGlo, 24 h. actives 1.2% (n = 360,000);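 active means mean replicate inhibition at least 60% with every replicate also reaching 60%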;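 further: luciferase light reporting Pax8 driven TPO promoter activity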
TRPM1 prom inh: inhibitors of MITF-driven TRPM1 promoter in melanoma cells | AID 488899 | SK-MEL-5 TRPM1 promoter luciferase, 24 h | actives 0.83% (n = 330,000) | inhibition, % at 12.5 µM;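 active means mean inhibition across replicates of 60% or more, whatever share of single replicates reaches that level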
PGC1a acetyl inh: lowers PGC1a acetylation signal in U2OS cells; AlphaScreen anti-acetyl-lysine; with virally co-expressed GCN5 acetyltransferase; actives 0.17% (n = 350,000); inhibition, % at 15.6 µM; AID 651687;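 active means every replicate shows inhibition of at least 40%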
Each line names hits and unclear results; the compound was inactive in the other large screens. Hits are enriched below; roughly 2.2% of the tested compounds scored in any of these assays.

COCC(=O)Nc1ccc2c(c1)C(=O)N(C)C[C@H](OC)[C@@H](C)CN(C)[C@@H](C)CO2	none (no result: LMP1 NFkB inh, TRPM1 prom inh)
CCCNC(=O)N(C)C[C@H]1Oc2ncc(-c3ccc(OC)cc3)cc2C(=O)N([C@H](C)CO)C[C@H]1C	none (no result: LMP1 NFkB inh, PAX8 reporter, TRPM1 prom inh)
Cc1noc(C)c1S(=O)(=O)N(C)C[C@H]1OCCCC[C@@H](C)Oc2ccc(NC(=O)CCC(F)(F)F)cc2C(=O)N([C@@H](C)CO)C[C@@H]1C	none (no result: LMP1 NFkB inh, TRPM1 prom inh)
Cc1cc(OCC(O)CNC(C)c2ccccc2)ccc1C(C)C (configuration not stated)	LGR2 antag 66.2
Cc1cc(C(=O)CCl)c(C)n1CCc1ccc(Cl)cc1	TRPM1 prom inh 78.5
CCOc1ccc(-c2cc(CCCC(=O)Nc3cccc(OC)c3)no2)cc1	LMP1 NFkB inh 47, EWS-Fli inh 64, TRPM1 prom inh inconclusive (no result: PGC1a acetyl inh)
O=C(Nc1ccccc1)N1CCCCN2[C@@H](CO)[C@@H](c3ccc(-c4ccccc4)cc3)[C@@H]2C1	EWS-Fli inh 65 (no result: LMP1 NFkB inh, TRPM1 prom inh)
O=C([O-])c1ccccc1-[n+]1c(-c2ccccc2)cc(-c2ccccc2)cc1-c1ccccc1	PAX8 reporter 85 (no result: PGC1a acetyl inh)
COc1ccc(S(=O)(=O)Nc2ccc3c(c2)CC(=O)N([C@@H](C)CO)C[C@@H](C)[C@H](CN(C)Cc2ccc(C(=O)O)cc2)O3)cc1	none (no result: LMP1 NFkB inh, EWS-Fli inh, TRPM1 prom inh)
Cc1cccc(S(=O)(=O)N2C[C@H](O)COC[C@@H]3O[C@@H](CC(=O)NCCCN4CCOCC4)CC[C@H]32)c1	none (no result: LMP1 NFkB inh, TRPM1 prom inh)
C[C@H](CO)N1C[C@H](C)[C@H](CN(C)C(=O)NC2CCCCC2)Oc2c(NC(=O)c3ccncc3)cccc2C1=O	none (no result: LMP1 NFkB inh, TRPM1 prom inh)
Cc1noc(C)c1S(=O)(=O)Nc1ccc2c(c1)C(=O)N([C@H](C)CO)C[C@@H](C)[C@H](CN(C)CC1CCCCC1)OCCCC[C@H](C)O2	none (no result: LMP1 NFkB inh, TRPM1 prom inh, PGC1a acetyl inh)
O=C(Nc1ccc(F)cc1)N1CCCCN2[C@H](CO)[C@@H](c3ccc(C#Cc4ccccc4)cc3)[C@H]2C1	none (no result: LMP1 NFkB inh, TRPM1 prom inh)
CO[C@H]1CN(C)C(=O)c2cc(NC(=O)C3CCOCC3)ccc2OC[C@@H](C)N(CC2CC2)C[C@@H]1C	none (no result: LMP1 NFkB inh, TRPM1 prom inh)
O=C(Cn1ncc(Cl)c(Cl)c1=O)Nc1ccc2c(c1)OCO2	PAX8 reporter 89, TRPM1 prom inh 79
CCCCN(CC)CCCNC(=O)c1cc2c(=O)n(CC)c3ccccc3c2s1	TRPM1 prom inh 69
CC(C)NC(=O)N(C)C[C@H]1Oc2cc(-c3ccncc3)ccc2S(=O)(=O)N([C@H](C)CO)C[C@@H]1C	none (no result: LMP1 NFkB inh, PAX8 reporter, TRPM1 prom inh)
Oc1ccc(C[C@H]2CNC(=S)N2CC2CCCN2C[C@H](Cc2ccccc2)N2C[C@H](Cc3ccc(O)cc3)N(CC3CCCCC3)C2=S)cc1 (some centres not stated)	PAX8 reporter 77 (no result: LMP1 NFkB inh, TRPM1 prom inh)
C=CCn1c(SCC(=O)c2[nH]c(C)c(C(=O)OCC)c2C)nc2scc(-c3ccc(OC)cc3)c2c1=O	TRPM1 prom inh 82 (no result: LGR2 antag, PGC1a acetyl inh)
C[C@H]1CN([C@@H](C)CO)C(=O)c2cc(C#CCN(C)C)cnc2O[C@@H]1CN(C)S(=O)(=O)c1cn(C)cn1	none (no result: LMP1 NFkB inh, PAX8 reporter, TRPM1 prom inh)
C[C@H]1CN([C@@H](C)CO)C(=O)c2cc(-c3ccc(C#N)cc3)cnc2O[C@@H]1CN(C)C(=O)Nc1ccc(C(F)(F)F)cc1	none (no result: LMP1 NFkB inh, TRPM1 prom inh)
C[C@H]1CN([C@@H](C)CO)C(=O)c2cc(C#CC(C)(C)O)cnc2O[C@@H]1CN(C)C(=O)C1CCCCC1	none (no result: LMP1 NFkB inh, PAX8 reporter, TRPM1 prom inh)
COc1ccc(C(=O)N(C)C(C)c2nccs2)cc1OC1CCN(C(C)=O)CC1 (configuration not stated)	none (no result: TRPM1 prom inh, PGC1a acetyl inh)
O=C(Nc1ccccc1F)N1CCCCN2[C@@H](CO)[C@@H](c3ccc(/C=C/c4ccccc4)cc3)[C@@H]2C1	PAX8 reporter 76 (no result: LMP1 NFkB inh, TRPM1 prom inh)
COc1ccc(NC(=O)N2CC[C@@H]3[C@H]2c2cc(-c4ccc(F)cc4)ccc2N(C)[C@H]3CO)cc1	PAX8 reporter 71 (no result: LMP1 NFkB inh, TRPM1 prom inh)
Cn1c(CCN2CCN(c3ccccn3)CC2)nc2cc(NC(=O)COc3ccc(Cl)cc3)ccc21	PAX8 reporter 67 (no result: EWS-Fli inh)
NC(=O)[C@H]1CC2(CC(c3cccc(NC(=O)CC(c4ccccc4)c4ccccc4)c3)=NO2)CN1C(=O)C(c1ccccc1)c1ccccc1 (some centres not stated)	PAX8 reporter 69 (no result: PGC1a acetyl inh)
CCC(=O)Nc1cc2nn(-c3ccc(C)cc3)nc2cc1C	LMP1 NFkB inh 63, EWS-Fli inh 77
COc1ccccc1C=CC(=O)C=Cc1ccccc1OC	LMP1 NFkB inh 66.0, TRPM1 prom inh 74.3

Assay outcomes (PubChem BioAssay)
